Assay results published in the supplement of paper PMC12494721.
Structures can show the parent of a compound that is named as a salt.

These molecules were tested on Ruminococcus gnavus DSM 108212 (assay: growth (OD595) fold change vs plate DMSO controls (fold change (ratio)); higher = more growth). Conditions: incubation time: 27 h, anaerobic, 37 °C;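 for the amine columns active = adjusted P below 0.05 in both replicates with a change the same way and a mean fold change under 0.8 or over 1.25; inactive = the rest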.
Summary of the method: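 The reported measure is growth: the fold change against the median of DMSO controls on the plate. Absorbance at 595 nm from anaerobic 96-well mGAM cultures grown for 27 h at 37 °C was blank-subtracted, corrected for background with 20 µM compound solutions in water, and converted to OD with a calibration factor of 5. Fold changes above 1.5 appear as NA, and values are the mean of 2 biological replicates.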

growth, 0.996:
CN(C)CCc1c[nH]c2ccc(Cn3cncn3)cc12 [Rizatriptan benzoate] (20 µM)

growth, 0.929:
CC(=O)CCCCn1c(=O)c2c(ncn2C)n(C)c1=O [Pentoxifylline] (20 µM)

growth, 0.11:
CC(=O)Oc1ccccc1C(=O)Nc1ncc([N+](=O)[O-])s1 [Nitazoxanide] (20 µM)

growth, 1.03:
O=C(NCc1ncc(C(F)(F)F)cc1Cl)c1c(Cl)cccc1Cl (20 µM)

growth, 1.12:
Cn1c(=O)c2nc[nH]c2n(C)c1=O [Theophylline monohydrate] (20 µM)

growth, 0.883:
COC(=O)C1=C(C)NC(C)=C(C(=O)OC)C1c1ccccc1[N+](=O)[O-] [Nifedipine] (20 µM)

Each molecule was assayed on Klebsiella aerogenes DSM 30053 (assay: fold change of Histamine concentration vs plate DMSO controls (fold change (ratio)); higher = more amine produced, active = hit call of the paper (significant change in both replicates, either direction)). Conditions: incubation time: 27 h, anaerobic, 37 °C.
Summary of the method: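 Anaerobic mGAM cultures of four gut bacterial strains were grown at 37 °C for 27 h in 80 µL wells, starting at OD 0.1 before 1:1 dilution. Compounds were at 20 µM final (sweeteners 50 µM). Whole cultures were extracted with cold acetonitrile/methanol containing 0.1% formic acid and centrifuged. Amines were quantified by LC–triple-quadrupole MS (dynamic MRM) against external calibration curves and drift-corrected within batch. Each value is the fold change versus plate DMSO controls, averaged over 2 biological replicates.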

Fold change of Histamine concentration, inactive:
CNC(=C[N+](=O)[O-])NCCSCc1ccc(CN(C)C)o1 [Ranitidine hydrochloride] (20 µM) 0.953, C/C(O)=C(\C#N)C(=O)Nc1ccc(C(F)(F)F)cc1 [Teriflunomide] (20 µM) 1.01, Cc1ccsc1/C=C/C1=NCCCN1C [Morantel tartrate] (20 µM) 0.92, CCCCOCCOCCOCc1cc2c(cc1CCC)OCO2 (20 µM) 0.98, CC(C)C(=O)Nc1ccc([N+](=O)[O-])c(C(F)(F)F)c1 [Flutamide] (20 µM) 1.02, N=c1nc(N2CCCCC2)cc(N)n1O [Minoxidil] (20 µM) 0.98, C[C@]12CCC3=C4CCC(=O)C=C4CC[C@H]3[C@@H]1CC[C@@]2(O)CC#N [Dienogest] (20 µM) 0.945, CN(Cc1cnc2nc(N)nc(N)c2n1)c1ccc(C(=O)N[C@@H](CCC(=O)O)C(=O)O)cc1 [Amethopterin] (20 µM) 0.922, NC(=O)C1CO1 (configuration not stated) [Glycidamide] (20 µM) 1.05, O=C1[C@H]2CCCC[C@H]2C(=O)N1CCCCN1CCN(c2nsc3ccccc23)CC1 [Perospirone hydrochloride] (20 µM) 0.986, C=C1[C@H](CO)[C@@H](O)C[C@@H]1n1cnc2c(=O)[nH]c(N)nc21 [Entecavir] (20 µM) 0.969, O=c1n(CCCN2CCN(c3cccc(Cl)c3)CC2)nc2ccccn12 [Trazodone hydrochloride] (20 µM) 1.03, CC(=O)Nc1nnc(S(N)(=O)=O)s1 [Acetazolamide] (20 µM) 1.04, CCOC(=O)C1=C(C)NC(C)=C(C(=O)OC)C1c1cccc([N+](=O)[O-])c1 (configuration not stated) [Nitrendipine] (20 µM) 1.08, CCCSS/C(CCO)=C(/C)N(C=O)Cc1cnc(C)nc1N [Prosultiamine] (20 µM) 0.951, CC(C)NCC(O)c1ccc(NS(C)(=O)=O)cc1 (configuration not stated) [Sotalol hydrochloride] (20 µM) 0.907, NC(=O)OCC(O)COc1ccc(Cl)cc1 (configuration not stated) [Chlorphensin carbamate] (20 µM) 0.969, C[C@]12CC[C@H]3[C@@H](CCC4=CC(=O)CC[C@@]43C)[C@@H]1CC[C@@H]2C(=O)CO [Deoxycorticosterone] (20 µM) 0.959, OC(CCCN1CCCCC1)(c1ccccc1)c1ccccc1 [Diphenidol hydrochloride] (20 µM) 1.06, Cc1cccc(Nc2ccncc2S(=O)(=O)NC(=O)NC(C)C)c1 [Torsemide] (20 µM) 1.03, CCN(CC)C(=O)Nc1ccc(OCC(O)CNC(C)(C)C)c(C(C)=O)c1 (configuration not stated) [Celiprolol hydrochloride] (20 µM) 1.09, CC(NCCC(c1ccccc1)c1ccccc1)c1ccccc1 (configuration not stated) [Fendiline hydrochloride] (20 µM) 1.06, Oc1c(I)cc(Cl)c2cccnc12 [Clioquinol] (20 µM) 1.03, CCCCC1=NC2(CCCC2)C(=O)N1Cc1ccc(-c2ccccc2-c2nnn[nH]2)cc1 [Irbesartan] (20 µM) 1.05, CCc1ccc(C(=O)C(C)CN2CCCCC2)cc1 (configuration not stated) [Eperisone Hydrochloride] (20 µM) 0.995

Fold change of Histamine concentration, active:
CCn1cc(C(=O)O)c(=O)c2cc(F)c(N3CCNC(C)C3)c(F)c21 (configuration not stated) [Lomefloxacin hydrochloride] (20 µM) 0.0674
